Source: the supplement of paper PMC10849652
Targets with a hit are over-represented here; the source holds about 8,800 in all. About 0.5% of all pairs of compound and target were hits.

Key:
Assay in all cases: log2 fold change, soluble protein after heating vs DMSO (PISA); higher = thermal stabilisation; K562 lysate, 10 uM; active = over 0.2 and 3.5 SD of the protein, either way, in both replicates (recomputed)
erlotinib = compound: C#Cc1cccc(Nc2ncnc3cc(OCCOC)c(OCCOC)cc23)c1 [erlotinib]
Procedure, shortened: (§1)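 Thermal stability, expressed as log-two fold change relative to solvent controls, is given from duplicates. Crude K562 extract in PBS pH 7.4 with 1 mM MgCl2, at 1 mg/mL protein, was treated with 10 μM compound for 30 min and heated in aliquots for 3 min across 48°C-58°C. After pooling, adjustment to 0.5% NP-40 at 4°C and centrifugation at 21,000xg for 90 min, supernatant protein was measured by TMTpro 16plex LC-MS/MS with channel sums equalised.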

[1] = compound: C1=CC(=CC=C1C2=NC3=C(N2)C=C(C=C3)C(=O)N)OC4=CC=C(C=C4)Cl
Procedure, shortened: as §1

[2] = compound: C1=CC=C(C=C1)C2=NC(=C(N2)C3=CC=NC=C3)C4=CC(=C(C=C4)Cl)O
Procedure, shortened: as §1

IRAK-1-4 Inhibitor I = compound: C1COCCN1CCN2C3=CC=CC=C3N=C2NC(=O)C4=CC(=CC=C4)[N+](=O)[O-] [IRAK-1-4 Inhibitor I]
Procedure, shortened: as §1

[3] = compound: C/C(=N\NC(=O)C1=CC(=CC=C1)S(=O)(=O)N2CCOCC2)/C3=C(C=CC(=C3)Cl)O
Procedure, shortened: as §1

[4] = compound: C1=CC2=C(C=CC(=C2)/C=C\3/C(=O)NC(=NCC4=CC=CS4)S3)N=C1
Procedure, shortened: as §1

[5] = compound: C1=CC=C2C(=C1)C3=NNC4=CC=CC(=C43)C2=O
Procedure, shortened: as §1

[6] = compound: C1CCN(C1)C(=O)NC2=CC=CC(=C2)NC3=NC=C(C(=N3)NCCC4=CN=CN4)Br
Procedure, shortened: as §1

[7] = compound: C1CN(CCC1(CC2=CC=C(C=C2)Cl)N)C3=NC=NC4=C3C=CN4
Procedure, shortened: as §1

[8] = compound: C1=CC2=NC=CN=C2C=C1/C=C/3\C(=O)NC(=O)S3
Procedure, shortened: as §1

Measured: log2 fold change

TCF3 isoform 2 (UniProt P15923)
inactive: erlotinib 0.131 | [1] -0.049 | [2] 0.154 | IRAK-1-4 Inhibitor I -0.249

UBN1 (UniProt Q9NPG3)
inactive: [3] 0.032 | [4] -0.056 | [5] 0.051 | [6] 0 | [7] -0.023

TCF20 (UniProt Q9UGU0)
inactive: erlotinib -0.04 | [1] -0.001 | [8] 0.039

TUBGCP5 (UniProt Q96RT8)
inactive: [3] 0.001 | [4] -0.026 | [8] 0.024 | [2] 0.013 | [5] 0.01 | [6] -0.003 | [7] -0.043 | IRAK-1-4 Inhibitor I -0.034

TLE3 isoform 5 (UniProt Q04726)
UniProt Q04726, sequence (Q04726 whole entry, looked up): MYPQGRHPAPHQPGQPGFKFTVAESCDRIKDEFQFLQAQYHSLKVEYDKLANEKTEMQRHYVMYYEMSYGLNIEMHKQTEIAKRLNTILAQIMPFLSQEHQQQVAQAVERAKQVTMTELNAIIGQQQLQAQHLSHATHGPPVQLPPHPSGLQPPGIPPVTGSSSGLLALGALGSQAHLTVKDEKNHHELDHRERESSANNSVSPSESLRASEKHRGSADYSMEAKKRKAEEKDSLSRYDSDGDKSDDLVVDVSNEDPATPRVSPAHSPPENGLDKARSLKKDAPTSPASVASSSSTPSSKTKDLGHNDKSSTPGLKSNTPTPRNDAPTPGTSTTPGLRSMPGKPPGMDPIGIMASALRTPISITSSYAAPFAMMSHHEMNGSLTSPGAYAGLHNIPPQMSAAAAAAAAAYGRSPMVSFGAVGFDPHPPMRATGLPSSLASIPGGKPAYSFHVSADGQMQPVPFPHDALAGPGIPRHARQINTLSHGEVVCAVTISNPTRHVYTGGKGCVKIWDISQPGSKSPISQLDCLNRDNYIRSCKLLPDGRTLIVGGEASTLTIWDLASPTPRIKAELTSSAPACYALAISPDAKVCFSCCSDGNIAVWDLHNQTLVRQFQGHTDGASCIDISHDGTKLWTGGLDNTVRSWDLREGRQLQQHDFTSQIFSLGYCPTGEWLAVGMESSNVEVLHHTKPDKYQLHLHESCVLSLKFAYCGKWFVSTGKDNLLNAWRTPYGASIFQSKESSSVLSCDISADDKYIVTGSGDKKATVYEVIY
inactive: erlotinib 0.036 | [1] -0.068 | [8] 0.237 | [2] 0.06 | [6] -0.068 | [7] 0.01 | IRAK-1-4 Inhibitor I -0.021

TRPM4 (UniProt Q8TD43)
inactive: erlotinib 0.018 | [1] 0.164 | [8] -0.094 | [2] 0.004 | IRAK-1-4 Inhibitor I -0.152

UBAP2L isoform 1 (UniProt Q14157)
UniProt Q14157, sequence (Q14157 whole entry, looked up): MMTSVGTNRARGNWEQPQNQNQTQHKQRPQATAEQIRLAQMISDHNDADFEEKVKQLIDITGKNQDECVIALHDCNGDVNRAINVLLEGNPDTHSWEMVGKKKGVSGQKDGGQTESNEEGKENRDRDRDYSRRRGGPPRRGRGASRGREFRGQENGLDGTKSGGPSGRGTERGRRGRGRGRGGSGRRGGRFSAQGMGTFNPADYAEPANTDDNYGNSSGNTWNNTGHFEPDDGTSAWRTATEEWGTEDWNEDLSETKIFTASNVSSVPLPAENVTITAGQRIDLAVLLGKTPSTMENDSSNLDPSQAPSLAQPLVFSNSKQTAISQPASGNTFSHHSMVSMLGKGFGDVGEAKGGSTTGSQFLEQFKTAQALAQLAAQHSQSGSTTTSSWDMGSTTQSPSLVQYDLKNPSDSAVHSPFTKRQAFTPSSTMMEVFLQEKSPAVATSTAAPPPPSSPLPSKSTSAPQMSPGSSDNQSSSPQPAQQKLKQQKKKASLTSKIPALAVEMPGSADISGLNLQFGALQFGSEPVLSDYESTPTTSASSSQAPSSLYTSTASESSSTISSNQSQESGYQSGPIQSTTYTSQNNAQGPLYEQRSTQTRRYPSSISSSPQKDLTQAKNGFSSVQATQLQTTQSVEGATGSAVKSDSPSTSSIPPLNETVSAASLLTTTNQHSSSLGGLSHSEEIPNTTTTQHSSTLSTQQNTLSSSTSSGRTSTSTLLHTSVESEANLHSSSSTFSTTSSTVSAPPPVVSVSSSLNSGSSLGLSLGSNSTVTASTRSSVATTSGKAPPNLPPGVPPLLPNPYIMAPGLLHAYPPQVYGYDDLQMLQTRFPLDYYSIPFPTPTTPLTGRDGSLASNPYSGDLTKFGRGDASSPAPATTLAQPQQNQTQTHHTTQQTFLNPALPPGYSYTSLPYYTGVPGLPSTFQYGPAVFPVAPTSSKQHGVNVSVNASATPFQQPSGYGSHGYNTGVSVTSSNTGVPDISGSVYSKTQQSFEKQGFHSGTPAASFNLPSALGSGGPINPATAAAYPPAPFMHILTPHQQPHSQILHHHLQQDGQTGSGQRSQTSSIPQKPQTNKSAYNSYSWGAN
inactive: [8] 0.081 | [2] -0.367 | IRAK-1-4 Inhibitor I 0.084

U2AF1L5 (UniProt P0DN76)
inactive: erlotinib -0.029 | [1] 0.044 | [2] -0.066 | [6] 0.109 | [7] -0.107 | IRAK-1-4 Inhibitor I 0.132

TMC1 (UniProt Q8TDI8)
inactive: erlotinib -0.028 | [3] -0.001 | [1] -0.007 | [4] 0.013 | [2] -0.072 | [5] -0.071 | [6] -0.148 | [7] -0.081 | IRAK-1-4 Inhibitor I 0.099

TASP1 (UniProt Q9H6P5)
inactive: erlotinib -0.013 | [1] -0.017 | [8] -0.102 | [2] -0.022 | [6] -0.062 | [7] 0.092 | IRAK-1-4 Inhibitor I 0.055

TMPO isoform 2 (UniProt P42167)
inactive: [3] -0.053 | [4] 0.044 | [8] 0.143 | [5] -0.121 | [6] 0.163 | [7] 0.038

TNFAIP3 (UniProt P21580)
UniProt P21580, sequence (P21580 whole entry, looked up): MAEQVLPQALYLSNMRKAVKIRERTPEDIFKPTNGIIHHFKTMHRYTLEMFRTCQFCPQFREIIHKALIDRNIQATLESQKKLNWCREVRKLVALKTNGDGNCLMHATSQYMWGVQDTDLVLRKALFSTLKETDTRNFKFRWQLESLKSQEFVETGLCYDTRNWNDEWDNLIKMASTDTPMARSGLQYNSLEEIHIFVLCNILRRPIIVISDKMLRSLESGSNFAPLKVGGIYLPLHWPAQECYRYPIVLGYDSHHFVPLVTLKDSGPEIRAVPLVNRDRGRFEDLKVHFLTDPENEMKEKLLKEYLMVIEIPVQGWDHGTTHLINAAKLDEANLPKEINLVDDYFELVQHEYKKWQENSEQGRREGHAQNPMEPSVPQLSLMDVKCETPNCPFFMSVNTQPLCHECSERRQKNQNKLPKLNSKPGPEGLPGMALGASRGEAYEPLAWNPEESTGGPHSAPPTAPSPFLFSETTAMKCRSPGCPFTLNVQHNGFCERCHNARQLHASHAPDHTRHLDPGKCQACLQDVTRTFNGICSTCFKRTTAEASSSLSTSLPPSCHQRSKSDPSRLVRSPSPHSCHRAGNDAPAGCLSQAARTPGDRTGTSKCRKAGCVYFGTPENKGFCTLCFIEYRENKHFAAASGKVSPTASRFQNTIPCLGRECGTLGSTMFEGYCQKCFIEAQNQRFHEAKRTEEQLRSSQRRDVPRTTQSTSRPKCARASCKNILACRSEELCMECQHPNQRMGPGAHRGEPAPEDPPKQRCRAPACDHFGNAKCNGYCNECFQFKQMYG
inactive: erlotinib 0.018 | [1] 0.024 | [8] 0.03 | [2] -0.049 | [6] -0.296 | [7] 0.09 | IRAK-1-4 Inhibitor I 0.047

TUBB4A (UniProt P04350)
UniProt P04350, sequence (P04350 whole entry, looked up): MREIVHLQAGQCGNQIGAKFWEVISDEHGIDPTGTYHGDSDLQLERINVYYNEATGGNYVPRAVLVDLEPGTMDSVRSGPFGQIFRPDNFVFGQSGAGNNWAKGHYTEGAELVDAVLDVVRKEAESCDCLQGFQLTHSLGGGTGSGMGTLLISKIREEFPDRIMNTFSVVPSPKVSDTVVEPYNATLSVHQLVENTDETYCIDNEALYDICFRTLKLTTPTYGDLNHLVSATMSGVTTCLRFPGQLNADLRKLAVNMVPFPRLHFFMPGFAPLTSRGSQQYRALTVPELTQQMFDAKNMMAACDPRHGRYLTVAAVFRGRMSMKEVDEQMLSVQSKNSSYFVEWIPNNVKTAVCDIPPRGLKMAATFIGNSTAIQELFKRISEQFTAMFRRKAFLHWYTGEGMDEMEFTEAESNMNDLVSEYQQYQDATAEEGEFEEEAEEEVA
inactive: erlotinib 0.036 | [1] 0.015 | [8] -0.016 | [2] -0.066 | [6] 0.017 | [7] -0.001 | IRAK-1-4 Inhibitor I 0.086

TRAF7 (UniProt Q6Q0C0)
inactive: [3] 0.006 | [4] -0.042 | [2] -0.026 | [5] -0.151 | [6] -0.05 | [7] 0.116 | IRAK-1-4 Inhibitor I -0.047

TGFBR1 isoform 2 (UniProt P36897)
inactive: erlotinib 0.042 | [1] -0.069 | [6] 0.14 | [7] -0.102

UBAP2L (UniProt F8W726)
inactive: [3] -0.074 | [4] 0.048 | [5] 0.168

TFPI isoform 2 (UniProt P10646)
inactive: [3] 0.01 | [4] 0.113 | [5] -0.171

UCP2 (UniProt P55851)
inactive: [3] 0.217 | [4] -0.114 | [2] 0.011 | [5] -0.025 | IRAK-1-4 Inhibitor I -0.026

TNKS (UniProt O95271)
inactive: erlotinib 0.064 | [3] -0.024 | [1] -0.036 | [4] -0.005 | [2] 0.052 | [5] -0.01 | [6] -0.061 | [7] -0.02 | IRAK-1-4 Inhibitor I -0.073

TSPAN3 (UniProt O60637)
UniProt O60637, sequence (O60637 whole entry, looked up): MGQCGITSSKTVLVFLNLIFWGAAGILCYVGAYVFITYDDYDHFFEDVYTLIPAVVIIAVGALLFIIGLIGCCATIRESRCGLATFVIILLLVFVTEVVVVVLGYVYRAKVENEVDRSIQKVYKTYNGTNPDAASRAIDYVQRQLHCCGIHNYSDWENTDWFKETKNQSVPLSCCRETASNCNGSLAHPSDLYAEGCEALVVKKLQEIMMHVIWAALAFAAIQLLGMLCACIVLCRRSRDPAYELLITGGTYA
inactive: erlotinib 0.002 | [3] 0.012 | [1] 0.058 | [4] -0.073 | [2] 0 | [5] -0.135 | [6] 0.006 | [7] 0.032 | IRAK-1-4 Inhibitor I 0.091

TMEM154 (UniProt Q6P9G4)
inactive: [2] 0.01 | [6] -0.096 | [7] 0.108 | IRAK-1-4 Inhibitor I 0.019

TRIM3 (UniProt O75382)
inactive: erlotinib 0.129 | [3] 0.2 | [4] 0.098 | [5] 0.012 | [6] 0 | [7] -0.265
active: [1] -0.909

TM2D3 (UniProt Q9BRN9)
inactive: erlotinib 0.104 | [1] -0.083 | [8] -0.068 | [2] 0.205 | [6] 0.153 | [7] 0.088 | IRAK-1-4 Inhibitor I 0.148

TEC (UniProt P42680)
inactive: [3] 0.092 | [4] -0.051 | [5] -0.048 | [6] -0.024 | [7] -0.038

TPM3 isoform 3 (UniProt P06753)
inactive: erlotinib -0.074 | [3] -0.007 | [1] -0.076 | [4] -0.006 | [2] -0.033 | [5] 0.08 | [6] 0.084 | [7] -0.068 | IRAK-1-4 Inhibitor I -0.016

TENM4 (UniProt Q6N022)
inactive: [8] -0.334

TNIK (UniProt C9J338)
inactive: erlotinib 0.067 | [3] -0.048 | [1] 0.067 | [4] -0.071 | [8] -0.064 | [5] -0.112 | [6] -0.101 | [7] 0.064

TFPT (UniProt P0C1Z6)
inactive: erlotinib -0.078 | [1] 0.037 | [8] -0.186

TMSB4X (UniProt P62328)
inactive: erlotinib 0.079 | [1] 0.084 | [8] -0.031 | [2] 0.002 | [6] 0.018 | [7] 0.085 | IRAK-1-4 Inhibitor I -0.083

THAP9 (UniProt Q9H5L6)
inactive: [3] 0.019 | [4] -0.015 | [8] 0.01 | [2] 0.028 | [5] -0.042 | [6] -0.092 | [7] 0.098 | IRAK-1-4 Inhibitor I 0.145

UBIAD1 (UniProt Q9Y5Z9)
UniProt Q9Y5Z9, sequence (Q9Y5Z9 whole entry, looked up): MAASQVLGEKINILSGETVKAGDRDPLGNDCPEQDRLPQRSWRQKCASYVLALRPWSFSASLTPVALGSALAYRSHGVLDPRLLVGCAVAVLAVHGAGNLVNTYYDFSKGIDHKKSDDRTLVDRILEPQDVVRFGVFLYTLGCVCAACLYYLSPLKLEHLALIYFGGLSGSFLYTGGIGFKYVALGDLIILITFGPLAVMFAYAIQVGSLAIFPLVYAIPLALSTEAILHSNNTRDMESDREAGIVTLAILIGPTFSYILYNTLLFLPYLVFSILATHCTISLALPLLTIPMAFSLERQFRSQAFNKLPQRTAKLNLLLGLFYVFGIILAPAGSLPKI
inactive: erlotinib 0.013 | [3] 0.16 | [1] -0.128 | [4] 0.092 | [2] 0.249 | [6] 0.023 | [7] 0.057 | IRAK-1-4 Inhibitor I -0.042
active: [5] 0.46

TEDC1 (UniProt Q86SX3)
inactive: erlotinib 0.05 | [1] 0.057 | [2] 0.05 | [6] -0.127 | [7] -0.048 | IRAK-1-4 Inhibitor I -0.06

TCF4 (UniProt P15884)
inactive: [2] 0.005 | [6] 0.234 | [7] -0.165 | IRAK-1-4 Inhibitor I -0.152

TXNRD2 isoform 3 (UniProt Q9NNW7)
inactive: erlotinib 0.024 | [1] 0.035 | [2] 0.14 | IRAK-1-4 Inhibitor I -0.006

TUBA4A (UniProt C9JQ00)
inactive: [8] -0.18

TMEM132A isoform 2 (UniProt Q24JP5)
inactive: erlotinib -0.031 | [1] -0.009 | [2] -0.064 | [6] 0.042 | [7] 0.068 | IRAK-1-4 Inhibitor I 0.101

TNIK isoform 5 (UniProt Q9UKE5)
UniProt Q9UKE5, sequence (Q9UKE5 whole entry, looked up): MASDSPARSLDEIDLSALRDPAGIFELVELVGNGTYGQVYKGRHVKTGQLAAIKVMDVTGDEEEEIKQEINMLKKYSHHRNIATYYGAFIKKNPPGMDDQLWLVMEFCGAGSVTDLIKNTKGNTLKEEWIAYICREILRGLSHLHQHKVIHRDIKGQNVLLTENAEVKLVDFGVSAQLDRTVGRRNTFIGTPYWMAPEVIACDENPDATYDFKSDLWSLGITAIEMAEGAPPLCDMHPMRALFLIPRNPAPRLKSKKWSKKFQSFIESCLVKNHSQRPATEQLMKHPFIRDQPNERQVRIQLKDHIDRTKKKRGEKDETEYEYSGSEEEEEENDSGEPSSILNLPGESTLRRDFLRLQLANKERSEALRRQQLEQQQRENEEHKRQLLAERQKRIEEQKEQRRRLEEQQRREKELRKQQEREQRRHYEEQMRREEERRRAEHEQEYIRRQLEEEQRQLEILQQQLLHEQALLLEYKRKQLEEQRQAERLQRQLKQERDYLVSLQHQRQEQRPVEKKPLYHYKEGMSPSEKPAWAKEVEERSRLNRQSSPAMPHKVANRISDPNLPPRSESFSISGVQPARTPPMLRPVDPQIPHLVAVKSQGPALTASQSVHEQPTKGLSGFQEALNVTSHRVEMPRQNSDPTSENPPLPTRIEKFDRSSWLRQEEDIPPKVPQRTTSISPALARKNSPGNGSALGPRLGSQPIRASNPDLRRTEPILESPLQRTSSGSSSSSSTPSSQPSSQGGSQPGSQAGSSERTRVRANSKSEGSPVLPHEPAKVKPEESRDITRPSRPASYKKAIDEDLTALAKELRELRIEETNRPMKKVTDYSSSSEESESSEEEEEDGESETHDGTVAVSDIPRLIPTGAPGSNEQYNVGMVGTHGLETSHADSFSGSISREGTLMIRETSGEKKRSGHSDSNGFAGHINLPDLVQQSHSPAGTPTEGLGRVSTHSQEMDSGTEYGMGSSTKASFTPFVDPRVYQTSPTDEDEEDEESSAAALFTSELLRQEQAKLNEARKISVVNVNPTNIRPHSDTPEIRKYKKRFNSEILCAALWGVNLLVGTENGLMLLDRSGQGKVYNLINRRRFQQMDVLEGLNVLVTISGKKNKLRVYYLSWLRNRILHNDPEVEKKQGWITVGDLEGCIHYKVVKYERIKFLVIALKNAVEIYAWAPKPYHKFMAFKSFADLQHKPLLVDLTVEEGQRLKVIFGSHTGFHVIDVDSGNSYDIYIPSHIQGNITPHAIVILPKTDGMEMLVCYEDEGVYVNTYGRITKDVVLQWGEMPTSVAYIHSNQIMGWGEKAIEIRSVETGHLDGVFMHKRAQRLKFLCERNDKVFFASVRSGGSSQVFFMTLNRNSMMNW
inactive: [8] 0.008 | [2] 0.134 | IRAK-1-4 Inhibitor I -0.038
